Test results reported in PubChem BioAssay AID1159580 (chemical genetic matrix, 2015).
Among all 5,500 compounds or so, about 2,000 (36%) were called active. About 18% were inconclusive and are not listed. Cut-off read from the data, not from the text of the source: active = normalized growth mostly below about 0.91 (no sharp cut-off); inconclusive = no clear call, values can overlap the other calls; inactive = mostly above about 0.92. This is one part of the list.

Test: chemical genetic growth profiling, strain panel (AID 1159580);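 note: tested at 20 µM; growth read once vehicle control cultures reached saturation at 30 °C; 1 = growth at the plate median or of vehicle wells; lower values mean less growth of the strain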
Conditions: S. cerevisiae deletion strains, growth OD

Measured: normalized growth

CC(=O)OC1C(=O)C2(C)C(O)CC3OCC3(OC(C)=O)C2C(OC(=O)c2ccccc2)C2(O)CC(OC(=O)C(O)C(NC(=O)c3ccccc3)c3ccccc3)C(C)=C1C2(C)C (stereo not drawn)
inactive: locus YCL061C, strain MRC1 (second series), active compounds read low 0.996 | locus YDR363W, strain ESC2, active compounds read low 0.984 | locus YER002W, strain NOP16, active compounds read low 1 | locus YMR307W, strain GAS1, active compounds read low 0.975 | locus YNL128W, strain TEP1, active compounds read low 1 | locus YNL197C, strain WHI3, active compounds read low 0.981 | locus YNL224C, strain SQS1, active compounds read low 1.03 | locus YPL241C, strain CIN2, active compounds read low 0.995
